# Records with an inconclusive call do not appear. Activity calls are given as the source filed them.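 How the source made its calls, unless noted: active means normalized viability below 100% at a tested concentration; inactive means the rest.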
# Assays:
# [1] = viability loss in pontine glioma line – cell-based, SU-DIPG-XVII, MIPE5.0, CellTiter-Glo, qHTS, dose response (AID 1347060; cut-off not given, nearly all actives have AC50 up to about 26 µM); conditions: CellTiter-Glo ATP luminescence
# [2] = viability loss in pontine glioma line – cell-based, SU-DIPG-XIII, MIPE4.0, CellTiter-Glo, qHTS, dose response (AID 1347061; cut-off not given, nearly all actives have AC50 up to about 37 µM;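 further: cells exposed to compound for 48 hours before readout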); conditions: CellTiter-Glo ATP luminescence
# [3] = viability loss in pontine glioma line – cell-based, JHH-DIPG-1, MIPE4.0, CellTiter-Glo, qHTS, dose response (AID 1347062; cut-off not given, nearly all actives have AC50 up to about 27 µM); conditions: JHH-DIPG-1 viability, CellTiter-Glo ATP luminescence
# [4] = viability loss in pontine glioma line – cell-based, SU-DIPG-IV, MIPE4.0, CellTiter-Glo, qHTS, dose response (AID 1347063; cut-off not given, nearly all actives have AC50 up to about 30 µM;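 further: compound exposure lasted 48 hours before the viability readout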); conditions: CellTiter-Glo ATP luminescence
# [5] = viability loss in pontine glioma line – cell-based, SU-DIPG-XIII, MIPE5.0, CellTiter-Glo, qHTS, dose response (AID 1347064; cut-off not given, nearly all actives have AC50 up to about 23 µM); conditions: CellTiter-Glo ATP luminescence
# [6] = viability loss in pontine glioma line – cell-based, SU-DIPG-XXV, MIPE5.0, CellTiter-Glo, qHTS, dose response (AID 1347065; cut-off not given, nearly all actives have AC50 up to about 26 µM;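 further: cells exposed to compound for 48 hours before ATP readout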); conditions: CellTiter-Glo ATP luminescence
# [7] = growth inhibition of DIPG cells – cell-based, MIPE4.0 library, CellTiter-Glo luminescence, qHTS (AID 1347066; cut-off not given, nearly all actives have AC50 up to about 30 µM;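 further: cells exposed to compound for 48 hours before readout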); conditions: SU-DIPG-VI viability, CellTiter-Glo ATP luminescence
# [8] = growth inhibition of DIPG cells – cell-based, MIPE5.0 library, qHTS (AID 1347068; cut-off not given, nearly all actives have IC50 up to about 30 µM); conditions: SU-DIPG-XXV viability
# [9] = viability loss with induced miR-34 in A549 – imaging, A549 dox-inducible miR-34, nuclei and caspase counts, primary screen (AID 1347080;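 active means compounds whose cell count with miR-34 switched on is under 0.7 times the count with it off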); conditions: A549 miR-34 inducible, Hoechst nuclei count, 48 h
# [10] = compounds altering HSF1 focus formation in cells – imaging, Selleck Cancer Library (AID 1347162; in the data active means plate-normalised HSF1 focus index below about 0.46); conditions: human cells, HSF1 nuclear foci imaging, at 10 µM; SSMD: measured here: HSF1 foci SSMD mean; cell count: measured here: cell number; plate-normalised HSF1 focus index: stronger effect = lower value
# [11] = MELAS cybrid and Rieske KO viability enhancers – cell-based, MELAS cybrids, Rieske KO mouse fibroblasts, CellTiter-Glo, primary screen (AID 1508586;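 active means mean z-score across replicates of 1.96 or higher in either the MELAS or the Rieske mutant cell line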;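 further: z relative to plate mean and SD of compound and empty wells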); conditions: low glucose
# [12] = drug combination growth inhibition, ovarian cancer – cell-based, oncology-focused library, rucaparib conditional, profiling panel (AID 1508598); conditions: patient-derived ovarian cancer cells, CellTiter-Glo viability, 144 h, stronger effect = lower value
# [13] = JHH-DIPG-1 glioma cell viability, MIPE5.0 library, CellTiter-Glo luminescence, qHTS (AID 1347067; cut-off not given, nearly all actives have AC50 up to about 26 µM;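 further: cells exposed to compound for 48 hours before readout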); conditions: JHH-DIPG-1 glioma viability, CellTiter-Glo ATP luminescence
compound,measurement,setting,value
CCOc1ccn(-c2ccc(F)cc2)c(=O)c1C(=O)Nc1ccc(Oc2ccnc(N)c2Cl)c(F)c1,outcome,[1],inactive
same,outcome,[2],inactive
same,outcome,[3],inactive
same,AC50,[4],18.7 µM (active)
same,outcome,[5],inactive
same,AC50,[6],11.8 µM (active)
same,outcome,[7],inactive
same,outcome,[8],inactive
same,fold change,"[9]; stronger effect = lower value, cell number ratio, induced over uninduced",1.21 (inactive)
same,fold change,[9]; measured here: relative caspase fold change +Dox/-Dox,0.507
same,cell count,"[9]; measured here: total cells with miR-34 induction, stronger effect = lower value",5080
same,cell count,[9]; measured here: total cells without miR-34 induction,4210
same,SSMD,[10],2.9
same,cell count,[10],7130
same,plate-normalised HSF1 focus index,[10],1.11 (inactive)
same,z-score,"[11]; MELAS cybrid survival, CellTiter-Glo 48 h, stronger effect = higher value",-0.348 (inactive)
same,z-score,"[11]; Rieske KO mouse fibroblast survival, CellTiter-Glo 72 h",-0.0407
same,viability,"[12]; at 0.000305 µM, OCI-C5x cells, with rucaparib 10 µM, 100% = cells with rucaparib alone",118% (inactive)
same,viability,"[12]; at 0.000305 µM, OCI-C5x cells, without rucaparib",124% (inactive)
same,viability,"[12]; at 0.000305 µM, OCI-P5x cells, with rucaparib 20 µM, 100% = cells with rucaparib alone",109% (inactive)
same,viability,"[12]; at 0.000305 µM, OCI-P5x cells, without rucaparib",129% (inactive)
same,viability,"[12]; at 0.00122 µM, OCI-C5x cells, with rucaparib 10 µM, 100% = cells with rucaparib alone",125% (inactive)
same,viability,"[12]; at 0.00122 µM, OCI-C5x cells, without rucaparib",134% (inactive)
same,viability,"[12]; at 0.00122 µM, OCI-P5x cells, with rucaparib 20 µM, 100% = cells with rucaparib alone",99.9% (active)
same,viability,"[12]; at 0.00122 µM, OCI-P5x cells, without rucaparib",120% (inactive)
same,viability,"[12]; at 0.00488 µM, OCI-C5x cells, with rucaparib 10 µM, 100% = cells with rucaparib alone",113% (inactive)
same,viability,"[12]; at 0.00488 µM, OCI-C5x cells, without rucaparib",120% (inactive)
same,viability,"[12]; at 0.00488 µM, OCI-P5x cells, with rucaparib 20 µM, 100% = cells with rucaparib alone",103% (inactive)
same,viability,"[12]; at 0.00488 µM, OCI-P5x cells, without rucaparib",117% (inactive)
same,viability,"[12]; at 0.0195 µM, OCI-C5x cells, with rucaparib 10 µM, 100% = cells with rucaparib alone",116% (inactive)
same,viability,"[12]; at 0.0195 µM, OCI-C5x cells, without rucaparib",118% (inactive)
same,viability,"[12]; at 0.0195 µM, OCI-P5x cells, with rucaparib 20 µM, 100% = cells with rucaparib alone",101% (inactive)
same,viability,"[12]; at 0.0195 µM, OCI-P5x cells, without rucaparib",114% (inactive)
same,viability,"[12]; at 0.0781 µM, OCI-C5x cells, with rucaparib 10 µM, 100% = cells with rucaparib alone",110% (inactive)
same,viability,"[12]; at 0.0781 µM, OCI-C5x cells, without rucaparib",138% (inactive)
same,viability,"[12]; at 0.0781 µM, OCI-P5x cells, with rucaparib 20 µM, 100% = cells with rucaparib alone",107% (inactive)
same,viability,"[12]; at 0.0781 µM, OCI-P5x cells, without rucaparib",116% (inactive)
same,viability,"[12]; at 0.313 µM, OCI-C5x cells, with rucaparib 10 µM, 100% = cells with rucaparib alone",129% (inactive)
same,viability,"[12]; at 0.313 µM, OCI-C5x cells, without rucaparib",128% (inactive)
same,viability,"[12]; at 0.313 µM, OCI-P5x cells, with rucaparib 20 µM, 100% = cells with rucaparib alone",91.8% (active)
same,viability,"[12]; at 0.313 µM, OCI-P5x cells, without rucaparib",106% (inactive)
same,viability,"[12]; at 1.25 µM, OCI-C5x cells, with rucaparib 10 µM, 100% = cells with rucaparib alone",135% (inactive)
same,viability,"[12]; at 1.25 µM, OCI-C5x cells, without rucaparib",120% (inactive)
same,viability,"[12]; at 1.25 µM, OCI-P5x cells, with rucaparib 20 µM, 100% = cells with rucaparib alone",88.6% (active)
same,viability,"[12]; at 1.25 µM, OCI-P5x cells, without rucaparib",97.3% (active)
same,viability,"[12]; at 5 µM, OCI-C5x cells, with rucaparib 10 µM, 100% = cells with rucaparib alone",133% (inactive)
same,viability,"[12]; at 5 µM, OCI-C5x cells, without rucaparib",135% (inactive)
same,viability,"[12]; at 5 µM, OCI-P5x cells, with rucaparib 20 µM, 100% = cells with rucaparib alone",65.2% (active)
same,viability,"[12]; at 5 µM, OCI-P5x cells, without rucaparib",96.2% (active)
Nc1ncnc2ccccc12,outcome,[1],inactive
same,outcome,[2],inactive
same,outcome,[3],inactive
same,outcome,[4],inactive
same,outcome,[5],inactive
same,outcome,[6],inactive
same,outcome,[13],inactive
same,outcome,[8],inactive
